Compound activity deposited in PubChem BioAssay by Sanford-Burnham Center for Chemical Genomics.
Compounds with a hit are over-represented: about 28% of the library has one in this group of screens.
CYP2C9 inh = blocks human cytochrome P450 2C9; P11712; CYP2C9 Supersomes, luciferin-H conversion, luminescence; inhibition, % at 5 µM; 96,000 compounds, 20% hits;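 active means blocking of liver enzyme CYP2C9 beyond about 50% at 5 µM, limit read from the data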
Target sequence (P11712 whole entry, looked up): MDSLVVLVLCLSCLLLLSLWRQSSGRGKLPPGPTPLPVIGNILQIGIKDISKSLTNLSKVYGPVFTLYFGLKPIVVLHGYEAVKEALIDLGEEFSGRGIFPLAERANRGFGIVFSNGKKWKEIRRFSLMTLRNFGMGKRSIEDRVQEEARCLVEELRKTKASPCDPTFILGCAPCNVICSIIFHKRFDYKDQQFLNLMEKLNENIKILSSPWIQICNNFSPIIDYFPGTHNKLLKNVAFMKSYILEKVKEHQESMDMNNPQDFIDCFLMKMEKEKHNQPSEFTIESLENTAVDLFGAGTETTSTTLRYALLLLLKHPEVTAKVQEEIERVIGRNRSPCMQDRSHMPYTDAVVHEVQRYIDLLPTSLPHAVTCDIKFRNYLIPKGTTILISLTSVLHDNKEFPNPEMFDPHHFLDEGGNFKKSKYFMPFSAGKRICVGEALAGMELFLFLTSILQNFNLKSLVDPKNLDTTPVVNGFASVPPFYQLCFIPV
CYP2C19 activ = cytochrome P450 2C19 (human) activation; P33261; 96,000 tested, under 10 active; recombinant CYP2C19, luciferin-H EGE luminescence; stronger effect = higher value; 0 = fully inhibited enzyme, 1 = untreated enzyme; activation factor at 5 µM; AID 1025;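 active means activation factor of at least 2 at 5 µM in the primary screen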
Mac1 fbg inh = CD11b/CD18-fibrinogen binding inhibition. K562 CD11b/CD18 adhesion to fibrinogen, ATPlite luminescence; Mn2+ added to activate the integrin. inhibition, % at 10 µM. 93,000 compounds, 0.54% hits. AID 1497;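 active means primary inhibition of 50% or more at 10 µM, then 40% or more on retest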
CD11b adhes enh = enhancers of human CD11b/CD18 binding to fibrinogen | P05107+P11215 | 93,000 compounds, 0.07% hits | AID 1499 | K562 CD11b/CD18 adhesion to fibrinogen, ATPlite luminescence | activation, % at 10 µM;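 active means 10 µM primary screen giving 50% or more activity, confirmed by 40% or more on retest at that dose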
CYP2C19 inh = human CYP2C19 inhibition; P33261; CYP2C19 Supersomes, luciferin-H EGE luminescence, 30 min; inhibition, % at 5 µM; 96,000 compounds, 21% hits; AID 778;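 active means CYP2C19 inhibition above a set limit at 5 µM in the primary screen, cut at about 50% in these data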
CYP2C9 activ = CYP2C9 (human) activation; P11712; recombinant CYP2C9, luciferin-H conversion, luminescence; stronger effect = higher value; factor 1 = untreated enzyme, 0 = blocked; activation factor at 5 µM; 96,000 compounds, 1.4% hits;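 active means activation factor of 2 or more for CYP2C9 at a 5 µM dose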
Each line names hits and unclear results; the compound was inactive in the other large screens.

Cc1cc(C)n(-c2nnc(C)n2/N=C/c2ccccc2OCc2ccccc2Cl)n1	CYP2C9 inh 52, CYP2C19 inh 56
Cc1cccc(CN(CC(=O)N/N=C/c2ccco2)S(=O)(=O)c2ccc(Cl)cc2)c1	CYP2C9 inh 92.7, CYP2C19 inh 99.8
O=C(OC1CCOC1=O)c1cc(-c2ccc(Cl)cc2)nc2ccccc12 (centres undefined)	none
CN(CC(=O)NCc1ccccn1)S(=O)(=O)c1ccccc1	none
COc1cccc(Nc2ncnc3c2cnn3C)c1	none
O=C(CO/N=C/c1cccc([N+](=O)[O-])c1)Nc1ccc2ccccc2c1	CYP2C9 inh 88.0
CSc1cccc(-n2cc(-c3ccc4c(c3)OCO4)[nH]c2=O)c1	none
CCCN1CCN(C(=S)Nc2ccccc2C(F)(F)F)CC1	none (no result: CYP2C9 inh, CYP2C19 activ, CYP2C19 inh, CYP2C9 activ)
COc1ccc(CN2C(=O)c3cccnc3C2Nc2cc(Cl)c(OC)cc2OC)cc1 (centres undefined)	none (no result: Mac1 fbg inh, CD11b adhes enh)
CCOC(=O)C1CCCN(c2ncnc3c2[nH]c2cccc(OC)c23)C1 (centres undefined)	CYP2C19 inh 63
COc1ccc(-c2nnc(SCc3nnc(-c4cccs4)o3)n2CC2CCCO2)cc1 (centres undefined)	none (no result: CYP2C9 inh, CYP2C19 activ, CYP2C19 inh, CYP2C9 activ)
Cc1c(C(=O)Nc2ccccc2-c2ccccc2)cccc1[N+](=O)[O-]	CYP2C19 inh 80
N#CNC1=NCN(Cc2ccccc2)CN1	none
COc1cc(C(=O)NCc2ccco2)c(Br)c(OC)c1OC	none
O=C(CN(Cc1ccc2c(c1)OCO2)C(=O)CSc1nc2ccccc2o1)NC1CCCCC1	CYP2C9 inh 96.0, CYP2C19 inh 97.5
O=C(O)CNc1nc(Cl)ccc1[N+](=O)[O-]	none (no result: Mac1 fbg inh, CD11b adhes enh)
COCCNC(=S)N/N=C/c1ccc(OCc2ccc(C(=O)OC)cc2)cc1	none (no result: CYP2C9 inh, CYP2C19 activ, CYP2C19 inh, CYP2C9 activ)
Cc1cc(C(F)F)n2ncc(C(=O)N3CCc4ccccc4C3)c2n1	CYP2C19 inh 84.5
CC(=O)c1cccc(NC2c3ncccc3C(=O)N2Cc2ccco2)c1 (centres undefined)	CYP2C19 inh 83 (no result: Mac1 fbg inh, CD11b adhes enh)
C=CCOc1nc2c(c(=O)n(C)c(=O)n2C)n1Cc1ccccc1Cl	none (no result: Mac1 fbg inh, CD11b adhes enh)
Cc1ccc(Nc2c3c(nc4ncnn24)CCC3)cc1	CYP2C19 inh 60
O/N=C(/CN(O)/C=C1/C=CC=N1)c1cccs1	none
COc1cc(C(=O)n2nc(C)cc2C)ccc1O	none
O=C(NCc1ccco1)C(c1ccncc1)N(CCC1=CCCCC1)C(=O)Cn1nnc2ccccc21 (centres undefined)	CYP2C9 inh 61.7, CYP2C19 inh 50.8
CCc1nc2ccccc2c(C(=O)OCC(=O)NCc2ccco2)c1C	CYP2C19 inh 56
CCOC(=O)N1CCN(c2ccccc2O)CC1	none
CS(=O)(=O)N(CC(=O)Nc1cccnc1)c1ccc2c(c1)OCO2	CYP2C19 inh 58.4
CCN(CC)S(=O)(=O)c1cc(C(=O)Oc2cccc(-c3cnc4ccccc4n3)c2)ccc1Br	CYP2C19 inh 64
CCOC(=O)C1CCCN(S(=O)(=O)c2cccc3cccnc23)C1 (centres undefined)	CYP2C19 inh 81, CYP2C9 activ 4.5
COc1ccccc1NC(=O)NC1(C(=O)N2CCC(O)CC2)CCCCC1	none
CCC(C)NC(=O)C1=C(C)C(=O)OC12CCC(C)CC2 (centres undefined)	CYP2C19 inh 82
CC(SCc1ccccc1)C(=O)N/N=C/c1cc2c(cc1Br)OCO2 (centres undefined)	CYP2C9 inh 70
CCc1cccc(NC(=O)CN(C)S(=O)(=O)c2cnc[nH]2)c1	CYP2C9 inh 95, CYP2C19 inh 95
COc1ccc(C(C(=O)NC2CCCCC2)N(Cc2cccs2)C(=O)Cc2c[nH]c3ccccc23)cc1 (centres undefined)	CYP2C9 inh 68.0 (no result: Mac1 fbg inh, CD11b adhes enh)
O=C1Nc2ccccc2C1(O)Cc1ccncc1 (centres undefined)	none
COc1ccc(CNC(=O)C2CCCN(S(=O)(=O)c3c(C)n[nH]c3C)C2)cc1 (centres undefined)	none
CCOC(=O)CNC(=O)CSc1nnc(Cn2cnc3ccccc32)n1C	none
Cc1nn(Cc2ccccc2)c2sc(C(=O)NCc3cccnc3)cc12	CYP2C9 inh 82.0, CYP2C19 inh 62.2
C=CCNc1nc2c(c(=O)n(C)c(=O)n2C)n1CCCCCC	Mac1 fbg inh 67.6
COc1ccccc1CNC(=O)CSc1nc2nc(C)cc(C)n2n1	none (no result: Mac1 fbg inh, CD11b adhes enh)
COc1ccc(CN(C)C2CCCCC2)c(C)c1C	CYP2C19 inh 76
Cn1c(=O)[nH]c(=O)c2c1nc(N1CCN(Cc3ccccc3)CC1)n2CCSc1ncccn1	CYP2C19 inh 75
Cc1cc(C)n(S(=O)(=O)c2cccc(Cl)c2Cl)n1	CYP2C19 inh 54
Cc1cc2ncc(-c3ccc(Cl)cc3)c(N)n2n1	CYP2C9 inh 77.2
Cc1ccc2c(c1)C1CCCC3C1N2CC(=O)N3Cc1ccccc1 (centres undefined)	CYP2C9 inh 100, CYP2C19 inh 99
Cc1c(CC=C(Cl)Cl)c(=O)[nH]c2c(C)cccc12	none (no result: CYP2C9 inh, CYP2C19 activ, CYP2C19 inh, CYP2C9 activ)
COC(=O)c1sc(NC(=O)COc2ccccc2OC)nc1C	CYP2C9 inh 67
CCOC(=O)Nc1c(C(=O)OC)[nH]c2cccc(OC)c12	none
COC(=O)c1ccsc1NC(=O)C1COc2ccccc2O1 (centres undefined)	none
Cc1ccc(Cl)cc1N1CCN(S(=O)(=O)c2ccc3c(c2)oc(=O)n3C)CC1	CYP2C9 inh 96.9
COc1ccc(OC)c(CN2CCN(c3ccccc3OC)CC2)c1	CYP2C19 inh 77.9
Cc1ccc(S(=O)(=O)Nc2ccc(Br)cc2/C=N/n2cnnc2)cc1	CYP2C9 inh 62, CYP2C19 inh 54
CC1=C(C(=O)OCc2ccccc2)C(c2cccnc2)c2c(n(C)c(=O)n(C)c2=O)N1 (centres undefined)	CYP2C9 inh 59.6, CYP2C19 inh 93.6 (no result: Mac1 fbg inh, CD11b adhes enh)
COc1ccc(OC)c(S(=O)(=O)N(C)CC(=O)O)c1	none
CCN1C(=O)/C(=C2/Sc3ccc(OC)cc3N2C)SC1=Nc1cccc(O)c1	CYP2C9 inh 55.1
CC(=O)Nc1ccc(NC(=O)C(C)O/N=C/c2cccc([N+](=O)[O-])c2)cc1 (centres undefined)	CYP2C9 inh 60.1
COCC(=O)NCCc1nc2ccccc2[nH]1	none
Cc1c(S(=O)(=O)N2CCc3ccccc3C2)c(=O)n(C)c(=O)n1C	none
O=C(CC1(O)C(=O)Nc2ccc(Br)cc21)c1ccc2c(c1)OCO2 (centres undefined)	CYP2C9 inh 75, CYP2C19 inh 76
O=C(CCn1c(=O)[nH]c2ccsc2c1=O)Nc1ccc(F)c(F)c1	CYP2C9 inh 55 (no result: Mac1 fbg inh, CD11b adhes enh)
